PubChem BioAssay
A number with no mark means an inactive call. For some assays here: Results with a measured potency or affinity are listed apart. The source made the active and inactive calls. Unless noted, how the calls were made is not given here.

What was measured:
[1] = antimalarial activity against Dd2 strain (AID 2302;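 active means growth inhibition above 50% at the single 2 µM test dose, taken to imply half-maximal potency below 2 µM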;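 further: 0% = DMSO untreated growth and 100% = chloroquine plus artemisinin killed control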); settings: P. falciparum Dd2 in RBCs, LDH growth readout, 72 h; at 2 µM; active compounds read high
[2] = HepG2 cytotoxicity, primary screen, cytotoxicity control for P. falciparum antimalarial project, cell-based, ATP luminescence (AID 2303;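 active means inhibition above 50%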;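 further: 0% = DMSO wells and 100% = digitonin-killed cells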); settings: HepG2 viability, 24-48 h, at 10 µM, active compounds read high
[3] = target: L-lactate dehydrogenase (Plasmodium falciparum (isolate CDC / Honduras)) (UniProt Q27743); experiment: PfLDH activity inhibition – cell lysate, 3D7 strain, counter-screen for P. falciparum growth inhibition project (AID 2304);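 further: 0% = vehicle and 100% = reference inhibitor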; settings: P. falciparum 3D7 crude extract, LDH APAD/NBT absorbance; at 2 µM; active compounds read high
L-lactate dehydrogenase (Plasmodium falciparum (isolate CDC / Honduras)), sequence (Q27743 whole entry, looked up): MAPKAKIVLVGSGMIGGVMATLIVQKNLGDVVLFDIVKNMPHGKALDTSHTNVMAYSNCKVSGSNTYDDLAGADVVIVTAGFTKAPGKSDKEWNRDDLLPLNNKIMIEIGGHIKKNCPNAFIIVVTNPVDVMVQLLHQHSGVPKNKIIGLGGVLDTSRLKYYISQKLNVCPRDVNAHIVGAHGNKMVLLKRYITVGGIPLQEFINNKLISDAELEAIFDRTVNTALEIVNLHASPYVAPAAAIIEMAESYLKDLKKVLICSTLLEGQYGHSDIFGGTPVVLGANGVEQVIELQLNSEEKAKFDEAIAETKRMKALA

[4] = inhibition of 3D7 malaria parasite growth – strain 3D7 (AID 2306);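 further: 0% = DMSO wells and 100% = chloroquine plus artemisinin control wells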; settings: P. falciparum 3D7 erythrocytic growth, LDH absorbance, 72 h; at 2 µM; active compounds read high
[5] = target: Calcium-dependent protein kinase 1 (Plasmodium falciparum (isolate 3D7)) (UniProt P62344); experiment: PfCDPK1 kinase inhibitors, biochemical, TCAMS library (AID 1159585; cut-off not given, nearly all actives have IC50 up to about 0.98 µM;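 further: inhibitors leave more ATP so luminescence rises with inhibition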); settings: recombinant PfCDPK1, Kinase-Glo ATP depletion luminescence
Calcium-dependent protein kinase 1 (Plasmodium falciparum (isolate 3D7)), sequence (P62344 whole entry, looked up): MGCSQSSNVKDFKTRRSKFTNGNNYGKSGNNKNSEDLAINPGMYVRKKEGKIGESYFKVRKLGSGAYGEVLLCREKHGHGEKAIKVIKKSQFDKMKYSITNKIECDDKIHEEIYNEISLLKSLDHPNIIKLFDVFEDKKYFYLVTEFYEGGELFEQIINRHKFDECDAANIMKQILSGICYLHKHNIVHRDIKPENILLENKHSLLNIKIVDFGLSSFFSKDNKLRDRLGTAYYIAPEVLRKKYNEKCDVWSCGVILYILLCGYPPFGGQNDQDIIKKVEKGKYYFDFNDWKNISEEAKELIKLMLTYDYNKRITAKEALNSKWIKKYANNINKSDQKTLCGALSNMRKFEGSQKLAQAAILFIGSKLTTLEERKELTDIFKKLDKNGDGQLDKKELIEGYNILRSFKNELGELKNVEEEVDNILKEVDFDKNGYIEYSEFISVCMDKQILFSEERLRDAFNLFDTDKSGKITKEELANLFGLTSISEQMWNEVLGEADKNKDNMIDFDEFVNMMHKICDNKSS

[6] = target: Plasmodium falciparum protein kinase 6 (PK6, PF3D7_1337100) (UniProt Q8IDW1); experiment: PfPK6 kinase inhibitors, biochemical, TCAMS library (AID 1159586); settings: recombinant PfPK6, Kinase-Glo ATP depletion luminescence
Plasmodium falciparum protein kinase 6 (PK6, PF3D7_1337100), sequence (Q8IDW1 1-305): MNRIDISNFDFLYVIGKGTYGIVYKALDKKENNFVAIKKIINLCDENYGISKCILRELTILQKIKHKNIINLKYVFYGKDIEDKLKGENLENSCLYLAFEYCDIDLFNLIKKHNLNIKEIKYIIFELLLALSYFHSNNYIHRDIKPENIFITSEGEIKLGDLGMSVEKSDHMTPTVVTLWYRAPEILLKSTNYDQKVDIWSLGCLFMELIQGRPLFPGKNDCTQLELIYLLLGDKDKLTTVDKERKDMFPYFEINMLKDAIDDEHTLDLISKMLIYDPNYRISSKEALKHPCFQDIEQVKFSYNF

[7] = target: Protein kinase 7 (PK7), Plasmodium falciparum 3D7 (PF3D7_0213400) (UniProt Q7YTF7); experiment: inhibition of Plasmodium PK7 catalytic activity – biochemical, TCAMS antimalarial set, Kinase-Glo luminescence (AID 1159587); settings: recombinant PfPK7, Kinase-Glo ATP depletion luminescence
Protein kinase 7 (PK7), Plasmodium falciparum 3D7 (PF3D7_0213400), sequence (Q7YTF7 1-343): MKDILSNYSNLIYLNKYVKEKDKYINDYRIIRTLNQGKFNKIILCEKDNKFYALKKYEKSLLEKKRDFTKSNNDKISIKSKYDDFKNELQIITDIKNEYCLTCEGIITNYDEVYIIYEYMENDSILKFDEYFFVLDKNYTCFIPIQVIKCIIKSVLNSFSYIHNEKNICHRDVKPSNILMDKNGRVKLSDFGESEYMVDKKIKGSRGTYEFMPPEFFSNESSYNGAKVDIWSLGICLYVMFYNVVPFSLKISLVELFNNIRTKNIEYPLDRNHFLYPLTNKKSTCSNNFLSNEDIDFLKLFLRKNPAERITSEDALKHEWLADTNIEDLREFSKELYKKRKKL

[8] = target: Calcium-dependent protein kinase 4 (Plasmodium falciparum (isolate 3D7)) (UniProt Q8IBS5); experiment: PfCDPK4 kinase inhibitors, biochemical, TCAMS library (AID 1159588; cut-off not given, nearly all actives have IC50 up to about 0.91 µM); settings: recombinant PfCDPK4, Kinase-Glo ATP depletion luminescence
Calcium-dependent protein kinase 4 (Plasmodium falciparum (isolate 3D7)), sequence (Q8IBS5 whole entry, looked up): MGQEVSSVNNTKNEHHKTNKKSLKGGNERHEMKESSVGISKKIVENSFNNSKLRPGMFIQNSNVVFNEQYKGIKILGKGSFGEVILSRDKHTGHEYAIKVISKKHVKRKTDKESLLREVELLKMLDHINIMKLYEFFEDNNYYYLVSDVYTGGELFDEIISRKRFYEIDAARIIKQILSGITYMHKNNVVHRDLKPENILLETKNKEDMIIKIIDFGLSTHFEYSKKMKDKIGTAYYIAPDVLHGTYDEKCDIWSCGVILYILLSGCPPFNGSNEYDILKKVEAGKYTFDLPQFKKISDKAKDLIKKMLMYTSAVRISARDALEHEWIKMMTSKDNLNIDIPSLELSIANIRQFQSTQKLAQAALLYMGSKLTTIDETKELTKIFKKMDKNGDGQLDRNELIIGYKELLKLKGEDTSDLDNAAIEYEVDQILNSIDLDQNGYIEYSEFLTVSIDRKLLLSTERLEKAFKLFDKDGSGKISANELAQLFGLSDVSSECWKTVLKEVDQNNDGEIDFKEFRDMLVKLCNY

| SMILES | growth inhibition [1] | inhibition [2] | inhibition [3] [%] | growth inhibition [4] | outcome [5] | outcome [6] | outcome [7] | outcome [8] |
| --- | --- | --- | --- | --- | --- | --- | --- | --- |
| COc1ccc2nccc(NCC3(O)CCN(CC(O)c4ccc5c(c4)NC(=O)CS5)CC3)c2n1 (stereo not given) | 3% | 3% | 2 | 100% (active) | inactive | inactive | inactive | inactive |
| CC(C)COc1ccc(Cl)cc1Cc1ccc(-c2nc3ccc(CCN4CCCC4)cc3[nH]2)o1 | 94% (active) | 34% | 1 | 100% (active) | inactive | inactive | inactive | inactive |
| CNS(=O)(=O)CCNCc1ccc(-c2ccc3ncnc(Nc4ccc(OCc5ccccc5)cc4)c3c2)o1 | 26% | 19% | -3 | 101% (active) | inactive | inactive | inactive | inactive |
| CS(=O)(=O)c1cccc(-c2cnc(N)c3cc(-c4ccc(F)cc4)ccc23)c1 | 33% | 28% | 4 | 91% (active) | inactive | inactive | inactive | inactive |
| O=C(Nc1cccc(C(F)(F)F)c1)NC1CCN(c2ccnc3ccccc23)C1 (stereo not given) | 69% (active) | 23% | -2 | 101% (active) | inactive | inactive | inactive | inactive |
| COc1ccc(CNCc2ccc(-c3ccc(-c4nc5c(C)cccc5[nH]4)cc3)cc2)cc1 | 97% (active) | 53% (active) | 2 | 101% (active) | inactive | inactive | inactive | inactive |
| N#Cc1ccc2c(c1)CCN(CCC1CCC(NC(=O)/C=C/c3ccc(Cl)c(Cl)c3)CC1)CC2 (stereo not given) | 51% (active) | 31% | -11 | 100% (active) | inactive | inactive | inactive | inactive |
| Cc1ccc2nc(Cl)c3cc(C(=O)NCCCN4CCCC4)sc3c2c1 | 40% | 26% | 0 | 89% (active) | inactive | inactive | inactive | inactive |
| Fc1ccc2nc(-c3ccc(-c4ccc(CNCCc5ccncc5)cc4)s3)[nH]c2c1 | 100% (active) | 34% | -3 | 99% (active) | inactive | inactive | inactive | inactive |
| Cc1ccc2cc(NC(=O)CCCCCCCON3C(N)=NC(N)=NC34CCCCC4)ccc2n1 | 86% (active) | 6% | 3 | 98% (active) | inactive | inactive | inactive | inactive |
| Cc1cccc2[nH]c(-c3ccc(-c4cccc(CNCCCNS(C)(=O)=O)c4)s3)nc12 | 19% | 20% | 2 | 99% (active) | inactive | inactive | inactive | inactive |
| Cc1cc(N2CCCCC2)nc2ccc(NC(=O)c3cccc([N+](=O)[O-])c3)cc12 | 99% (active) | 9% | 2 | 95% (active) | inactive | inactive | inactive | inactive |
| O=C(/C=C/c1cccc(C(F)(F)F)c1)NCCCCCN1CCN(C(=O)Nc2ccc(Cl)c(Cl)c2)CC1 | -1% | 29% | 4 | 89% (active) | inactive | inactive | inactive | inactive |
| CC1CC(C)CN(CCCNc2ccc(C(=O)Nc3ccc(C(F)(F)F)cc3)cc2[N+](=O)[O-])C1 (stereo not given) | 99% (active) | 31% | -2 | 101% (active) | inactive | inactive | inactive | inactive |
| Cc1cccc2[nH]c(-c3ccc(-c4ccc(CNCc5cnn(-c6ccccc6)n5)cc4)s3)nc12 | 48% | 16% | -3 | 97% (active) | inactive | inactive | inactive | inactive |
| Cc1nnc2c(NC(=O)NC3CCCC3)cc3cc(-c4ccc(CN(C)C)cc4)ccc3n12 | 37% | 100% (active) | -2 | 100% (active) | inactive | inactive | inactive | inactive |
| O=C(Nc1ccc(Cn2ncc(N3CCCNCC3)c(Cl)c2=O)cc1)Nc1ccc(SC(F)(F)F)cc1 | 68% (active) | 9% | 4 | 93% (active) | inactive | inactive | inactive | inactive |
| O=C(c1ccc(Cl)cc1)C1CCCN(C2CCN(CCc3ccccc3)CC2)C1 (stereo not given) | 51% (active) | 37% | 1 | 96% (active) | inactive | inactive | inactive | inactive |
| c1ccc(CNCc2cccc(-c3cccc(-c4nc5ccccc5[nH]4)c3)c2)cc1 | 38% | 12% | -5 | 102% (active) | inactive | inactive | inactive | inactive |
| COc1cc(Cc2cnc(N)nc2N)ccc1OCc1cccc(Oc2ccccc2)c1 | 21% | 18% | 0 | 84% (active) | inactive | inactive | inactive | inactive |

| SMILES | growth inhibition [1] | inhibition [2] | inhibition [3] [%] | growth inhibition [4] | outcome [5] | outcome [6] | outcome [7] | outcome [8] |
| --- | --- | --- | --- | --- | --- | --- | --- | --- |
| CCN(CC)C(=O)C1CCCN(c2cc(C)nc(Nc3ccc(Cl)cc3)n2)C1 (stereo not given) | 64% (active) | 13% | 1 | 94% (active) | inactive | inactive | inactive | inactive |
| CC=CCON1C(N)=NC(N)=NC1(C)C | 1% | 57% (active) | 5 | 94% (active) | inactive | inactive | inactive | inactive |
| COc1ccccc1CC1CCCN(C2CCC(NC(=O)c3cc4ccccc4[nH]3)CC2)C1 (stereo not given) | 21% | 23% | -2 | 98% (active) | inactive | inactive | inactive | inactive |
| Cc1cnc(CCNC(=O)c2cc(-c3ccc(Cl)cc3)cs2)[nH]1 | 7% | 12% | 4 | 101% (active) | inactive | inactive | inactive | inactive |
| Nc1ncc(-c2ccccc2)cc1-c1cccc2ncccc12 | 99% (active) | 82% (active) | -2 | 97% (active) | inactive | inactive | inactive | inactive |
| O=C(Nc1cccc(F)c1)N(Cc1ccc(-c2ccc(CN3CCNCC3)cc2)cc1)C1CCN(Cc2ccccc2)CC1 | 53% (active) | 18% | 0 | 101% (active) | inactive | inactive | inactive | inactive |
| O=C(/C=C/c1ccc(Cl)c(Cl)c1)NCCCCCN1CCCC(C(=O)Nc2ccc(Cl)c(Cl)c2)C1 (stereo not given) | 11% | 53% (active) | -1 | 100% (active) | inactive | inactive | inactive | inactive |
| CS(=O)(=O)c1ccc2c(c1)CCN(CCC1CCC(NC(=O)c3cc4cccc(Br)c4[nH]3)CC1)CC2 (stereo not given) | 7% | 27% | -8 | 92% (active) | inactive | inactive | inactive | inactive |
| O=C(NCC1CCC(CNCCc2ccccc2)CC1)Nc1ccc(Cl)c(Cl)c1 (stereo not given) | -3% | 24% | -1 | 96% (active) | inactive | inactive | inactive | inactive |
| NC1=NC(c2ccccc2)(c2ccccc2)C(=O)N1CCCCc1ccccc1 | 81% (active) | 14% | -2 | 96% (active) | inactive | inactive | inactive | inactive |
| CC(CCc1ccccc1)NCC(O)c1ccc2c3c(cccc13)S(=O)(=O)N2C (stereo not given) | 99% (active) | 16% | 3 | 99% (active) | inactive | inactive | inactive | inactive |
| CCCn1c(SCC(=O)Nc2cc(C(F)(F)F)ccc2Cl)n[nH]c1=O | 94% (active) | -6% | -2 | 96% (active) | inactive | inactive | inactive | inactive |
| Nc1ccc(-c2nc3ccc(Oc4ccc5nc(-c6ccc(N)cc6)[nH]c5c4)cc3[nH]2)cc1 | 99% (active) | 18% | 7 | 100% (active) | inactive | inactive | inactive | inactive |
| Cc1ccccc1OCCCN1CCN(CC(c2ccc(F)cc2)N2CCN(C(C)C)CC2)CC1 (stereo not given) | 64% (active) | 20% | 2 | 99% (active) | inactive | inactive | inactive | inactive |
| COc1cc(C=CC(=O)N2CCN(Cc3cccc(C)c3)CC2)ccc1OCc1c(C)noc1C | 95% (active) | 8% | -4 | 86% (active) | inactive | inactive | inactive | inactive |
| Cc1cccc(N2C(N)=NC(N)=NC2(C)C)c1C | -2% | -2% | -6 | 90% (active) | inactive | inactive | inactive | inactive |
| Cc1nnc2c(NC(=O)NC3CCCC3)cc3cc(-c4ccc(CN5CCN(C)CC5)cc4)ccc3n12 | 91% (active) | 100% (active) | -1 | 99% (active) | inactive | inactive | inactive | inactive |
| O=C(Nc1ccc2c(c1)CCCN2S(=O)(=O)c1cccs1)c1cc([N+](=O)[O-])ccc1Cl | 95% (active) | 29% | 3 | 93% (active) | inactive | inactive | inactive | inactive |
| CCc1cn2c3c(cc(C(=O)N[C@@H](Cc4cccc(F)c4)[C@H](O)CNC4CCOCC4)cc13)N(C)S(=O)(=O)CC2 | 97% (active) | -2% | -2 | 97% (active) | inactive | inactive | inactive | inactive |
| CN(C)C(=O)n1cnc(S(=O)(=O)N(C)c2ccc(Cl)cc2)n1 | 80% (active) | 7% | 3 | 88% (active) | inactive | inactive | inactive | inactive |
